Holding throughout (assay): log2 fold change, soluble protein after heating vs DMSO (PISA); higher = thermal stabilisation; K562 lysate, 10 uM; active = over 0.2 and 3.5 SD of the protein, either way, in both replicates (recomputed)
Compound in one experiment: C#Cc1cccc(Nc2ncnc3cc(OCCOC)c(OCCOC)cc23)c1 [erlotinib]
Summed up: (§1)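 Pellets of K562 cells were dounce-homogenised in PBS pH 7.4 with 1 mM MgCl2, and the crude extract was held at 1 mg/mL protein for a 30 min treatment with 10 μM compound. Aliquots were heated for 3 min over 48°C-58°C and pooled before NP-40 was added to 0.5% at 4°C. The supernatant from 21,000xg for 90 min was quantified by TMTpro 16plex LC-MS/MS with channel sums equalised. Values are reported from duplicates as log-two fold change in thermal stability relative to solvent controls.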

Compound in experiment [1]: C1=CC(=CC=C1C2=NC3=C(N2)C=C(C=C3)C(=O)N)OC4=CC=C(C=C4)Cl
The essentials:
as §1

Compound in experiment [2]: C1=CC2=NC=CN=C2C=C1/C=C/3\C(=O)NC(=O)S3
Summed up: as §1

Compound in experiment [3]: C1=CC=C(C=C1)C2=NC(=C(N2)C3=CC=NC=C3)C4=CC(=C(C=C4)Cl)O
Summed up: as §1

Compound in another experiment: C1COCCN1CCN2C3=CC=CC=C3N=C2NC(=O)C4=CC(=CC=C4)[N+](=O)[O-] [IRAK-1-4 Inhibitor I]
Summed up:
as §1

Compound in a further experiment: C=CC(=O)N1CCC[C@@H](n2nc(-c3ccc(Oc4ccccc4)cc3)c3c(N)ncnc32)C1 [ibrutinib]
The essentials: as §1

Compound in experiment [4]: CC(=O)c1cnc2ccc(-c3cc(Cl)c(O)c(Cl)c3)nc2c1N[C@H]1CC[C@H](CN(C)C)CC1
Summed up:
as §1

Compound in another experiment: CC(C)(C)Cn1c(N)nc2ccc(-c3[nH]c(C(C)(C)C)nc3-c3ccc(F)cc3)nc21 [ralimetinib]
The essentials: as §1

Compound in experiment [5]: CC(C)(O)CC(=O)NCCn1ccc2ncnc(Nc3ccc(Oc4cccc(C(F)(F)F)c4)c(Cl)c3)c21
The essentials:
as §1

Compound in experiment [6]: CC(C)C1=C2N=C(C=C(N2N=C1)NCC3=CC=CC=C3)NCCCCCCN
Summed up: as §1

Compound in experiment [7]: CC1=C(C(CC(=O)N1)C2=CC=C(C=C2)C(F)(F)F)C(=O)NC3=C(C=C4C(=C3)C=NN4)F
Summed up: as §1

Compound in experiment [8]: CC1=C(C2=C(C=C1)C(=O)C3=CC=CC=C3N2CCCN)C
Summed up: as §1

Compound in experiment [9]: CC1=C(C=C(C=C1)NC(=O)C2=CC(=CC=C2)C(C)(C)C#N)NC3=CC4=C(C=C3)N=CN(C4=O)C
The essentials:
as §1

Compound in experiment [10]: CC1=C(C=C(C=C1)NC(=O)C2=CC(=CC=C2)N(C)C)NC(=O)C3=CC=C(C=C3)O
The essentials: as §1

Compound in experiment [11]: CC1=CC=C(C=C1)SC2=C3C=C(SC3=CN=C2)C(=O)N
Summed up:
as §1

Compound in experiment [12]: C/C(=N\NC(=O)C1=CC(=CC=C1)S(=O)(=O)N2CCOCC2)/C3=C(C=CC(=C3)Cl)O
The essentials:
as §1

Compound in experiment [13]: C1=CC2=C(C=CC(=C2)/C=C\3/C(=O)NC(=NCC4=CC=CS4)S3)N=C1
The essentials:
as §1

Compound in experiment [14]: C1=CC=C2C(=C1)C3=NNC4=CC=CC(=C43)C2=O
The essentials:
as §1

Compound in experiment [15]: C1CCN(C1)C(=O)NC2=CC=CC(=C2)NC3=NC=C(C(=N3)NCCC4=CN=CN4)Br
The essentials: as §1

Compound in experiment [16]: C1CN(CCC1(CC2=CC=C(C=C2)Cl)N)C3=NC=NC4=C3C=CN4
Summed up: as §1

About 8,800 targets were measured; listed, in parts, are those with a hit and a random draw of the rest. About 0.5% of all pairs of compound and target were hits. A number with no mark means an inactive call.

Chain of UniProt O94916 (O94916 whole entry, looked up): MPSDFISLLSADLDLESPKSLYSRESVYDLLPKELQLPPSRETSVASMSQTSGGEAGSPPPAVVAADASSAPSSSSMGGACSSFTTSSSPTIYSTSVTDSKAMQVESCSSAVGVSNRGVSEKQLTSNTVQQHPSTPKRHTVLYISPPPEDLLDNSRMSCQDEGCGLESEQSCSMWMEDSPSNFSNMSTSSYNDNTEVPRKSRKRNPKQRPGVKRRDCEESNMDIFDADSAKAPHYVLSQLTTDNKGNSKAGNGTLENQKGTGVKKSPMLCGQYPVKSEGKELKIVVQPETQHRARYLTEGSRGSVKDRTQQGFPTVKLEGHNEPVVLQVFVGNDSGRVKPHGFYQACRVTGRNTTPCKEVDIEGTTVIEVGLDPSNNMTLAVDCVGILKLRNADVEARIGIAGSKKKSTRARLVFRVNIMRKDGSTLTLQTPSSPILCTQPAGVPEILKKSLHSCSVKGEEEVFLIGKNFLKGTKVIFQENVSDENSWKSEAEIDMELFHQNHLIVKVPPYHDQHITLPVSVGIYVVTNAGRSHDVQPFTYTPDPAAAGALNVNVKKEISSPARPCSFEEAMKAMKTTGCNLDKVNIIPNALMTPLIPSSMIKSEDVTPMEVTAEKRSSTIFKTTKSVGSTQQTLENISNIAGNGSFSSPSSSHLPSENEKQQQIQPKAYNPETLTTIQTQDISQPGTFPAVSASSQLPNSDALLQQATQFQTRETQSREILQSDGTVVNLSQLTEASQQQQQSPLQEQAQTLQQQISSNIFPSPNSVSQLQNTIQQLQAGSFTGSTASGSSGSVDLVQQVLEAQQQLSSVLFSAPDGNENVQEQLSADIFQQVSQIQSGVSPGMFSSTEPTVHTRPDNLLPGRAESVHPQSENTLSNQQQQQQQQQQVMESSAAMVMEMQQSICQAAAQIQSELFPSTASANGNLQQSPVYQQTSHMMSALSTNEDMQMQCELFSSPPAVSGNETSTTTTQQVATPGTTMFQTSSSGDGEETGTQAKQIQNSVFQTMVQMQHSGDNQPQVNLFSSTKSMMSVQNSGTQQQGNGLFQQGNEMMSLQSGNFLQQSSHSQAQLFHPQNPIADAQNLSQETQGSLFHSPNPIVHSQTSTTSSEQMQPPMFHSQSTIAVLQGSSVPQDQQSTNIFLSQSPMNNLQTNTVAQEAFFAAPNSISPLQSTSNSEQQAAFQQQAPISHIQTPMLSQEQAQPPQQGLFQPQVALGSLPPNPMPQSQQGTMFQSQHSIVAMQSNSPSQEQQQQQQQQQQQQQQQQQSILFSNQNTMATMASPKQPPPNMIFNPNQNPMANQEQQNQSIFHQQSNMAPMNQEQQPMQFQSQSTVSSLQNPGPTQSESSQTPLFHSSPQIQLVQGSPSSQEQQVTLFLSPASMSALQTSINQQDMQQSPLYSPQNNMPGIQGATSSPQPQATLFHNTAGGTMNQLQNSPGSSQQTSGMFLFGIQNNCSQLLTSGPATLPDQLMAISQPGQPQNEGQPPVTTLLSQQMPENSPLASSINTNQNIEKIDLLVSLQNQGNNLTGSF
Chain of UniProt Q9UK39 (Q9UK39 whole entry, looked up): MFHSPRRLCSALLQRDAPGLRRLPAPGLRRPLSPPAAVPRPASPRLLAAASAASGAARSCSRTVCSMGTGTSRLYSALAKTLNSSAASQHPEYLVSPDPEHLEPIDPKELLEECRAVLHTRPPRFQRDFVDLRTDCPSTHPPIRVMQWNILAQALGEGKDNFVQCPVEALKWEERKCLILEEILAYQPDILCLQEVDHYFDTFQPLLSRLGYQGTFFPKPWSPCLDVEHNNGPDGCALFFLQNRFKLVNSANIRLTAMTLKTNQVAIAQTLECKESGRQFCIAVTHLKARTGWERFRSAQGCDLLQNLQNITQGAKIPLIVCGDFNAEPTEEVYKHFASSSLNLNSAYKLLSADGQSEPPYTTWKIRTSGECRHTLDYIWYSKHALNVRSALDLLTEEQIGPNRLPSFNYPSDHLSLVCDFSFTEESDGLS
Chain of UniProt Q9BWT3 (Q9BWT3 whole entry, looked up): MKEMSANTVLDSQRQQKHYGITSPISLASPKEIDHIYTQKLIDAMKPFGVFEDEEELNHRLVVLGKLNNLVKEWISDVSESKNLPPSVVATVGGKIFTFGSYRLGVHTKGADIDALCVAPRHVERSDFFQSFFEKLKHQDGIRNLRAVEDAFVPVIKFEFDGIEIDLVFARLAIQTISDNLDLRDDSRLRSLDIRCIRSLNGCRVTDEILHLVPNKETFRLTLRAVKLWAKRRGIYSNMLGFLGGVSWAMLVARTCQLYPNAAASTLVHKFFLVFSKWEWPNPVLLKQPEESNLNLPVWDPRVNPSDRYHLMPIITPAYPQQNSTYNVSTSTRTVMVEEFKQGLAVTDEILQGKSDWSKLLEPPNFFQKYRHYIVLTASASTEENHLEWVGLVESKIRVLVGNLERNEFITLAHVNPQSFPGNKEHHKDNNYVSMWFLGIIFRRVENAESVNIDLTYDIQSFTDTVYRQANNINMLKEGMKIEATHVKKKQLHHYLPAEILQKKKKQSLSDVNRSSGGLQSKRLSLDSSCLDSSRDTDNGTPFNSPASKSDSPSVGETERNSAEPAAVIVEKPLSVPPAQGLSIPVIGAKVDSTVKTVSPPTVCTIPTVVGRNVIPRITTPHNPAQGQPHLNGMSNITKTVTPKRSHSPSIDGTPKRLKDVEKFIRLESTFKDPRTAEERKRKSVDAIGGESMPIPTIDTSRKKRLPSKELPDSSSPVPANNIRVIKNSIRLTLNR
Chain of UniProt Q9BXW6 (Q9BXW6 whole entry, looked up): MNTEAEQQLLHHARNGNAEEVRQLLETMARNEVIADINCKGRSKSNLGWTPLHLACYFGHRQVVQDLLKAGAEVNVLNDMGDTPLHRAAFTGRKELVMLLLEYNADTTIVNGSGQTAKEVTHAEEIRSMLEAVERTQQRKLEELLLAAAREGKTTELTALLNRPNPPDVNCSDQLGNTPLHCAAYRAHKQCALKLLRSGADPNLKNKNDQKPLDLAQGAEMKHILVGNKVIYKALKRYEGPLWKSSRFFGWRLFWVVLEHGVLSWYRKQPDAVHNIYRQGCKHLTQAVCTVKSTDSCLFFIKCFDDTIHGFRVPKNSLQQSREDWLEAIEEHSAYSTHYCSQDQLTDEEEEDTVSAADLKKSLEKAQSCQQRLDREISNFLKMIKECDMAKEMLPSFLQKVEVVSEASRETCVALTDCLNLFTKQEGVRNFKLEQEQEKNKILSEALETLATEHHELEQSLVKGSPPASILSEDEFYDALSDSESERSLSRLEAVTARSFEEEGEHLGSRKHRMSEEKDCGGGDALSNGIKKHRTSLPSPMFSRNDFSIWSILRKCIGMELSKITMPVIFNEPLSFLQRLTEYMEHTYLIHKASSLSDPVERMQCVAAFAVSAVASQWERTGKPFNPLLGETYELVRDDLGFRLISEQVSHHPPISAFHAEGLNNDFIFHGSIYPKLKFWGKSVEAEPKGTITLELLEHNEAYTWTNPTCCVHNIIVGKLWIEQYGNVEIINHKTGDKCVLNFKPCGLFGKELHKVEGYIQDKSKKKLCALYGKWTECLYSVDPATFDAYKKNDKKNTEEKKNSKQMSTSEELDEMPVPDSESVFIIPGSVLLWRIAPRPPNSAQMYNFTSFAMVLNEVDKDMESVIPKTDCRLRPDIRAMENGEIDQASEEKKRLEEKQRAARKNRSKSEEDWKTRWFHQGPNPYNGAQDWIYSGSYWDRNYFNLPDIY
Chain of UniProt P24468 (P24468 whole entry, looked up): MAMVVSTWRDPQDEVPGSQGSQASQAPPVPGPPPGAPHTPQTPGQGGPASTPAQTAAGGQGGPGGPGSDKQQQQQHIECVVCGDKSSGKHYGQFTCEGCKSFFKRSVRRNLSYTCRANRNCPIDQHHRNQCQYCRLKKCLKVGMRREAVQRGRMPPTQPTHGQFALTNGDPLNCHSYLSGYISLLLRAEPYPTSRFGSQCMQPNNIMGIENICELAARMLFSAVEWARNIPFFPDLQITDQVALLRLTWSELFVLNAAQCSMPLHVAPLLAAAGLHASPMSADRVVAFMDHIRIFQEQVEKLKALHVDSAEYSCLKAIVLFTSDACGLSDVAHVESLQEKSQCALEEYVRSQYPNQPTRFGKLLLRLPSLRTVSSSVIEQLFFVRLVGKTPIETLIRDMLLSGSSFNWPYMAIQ
Chain of UniProt P53370 (P53370 whole entry, looked up): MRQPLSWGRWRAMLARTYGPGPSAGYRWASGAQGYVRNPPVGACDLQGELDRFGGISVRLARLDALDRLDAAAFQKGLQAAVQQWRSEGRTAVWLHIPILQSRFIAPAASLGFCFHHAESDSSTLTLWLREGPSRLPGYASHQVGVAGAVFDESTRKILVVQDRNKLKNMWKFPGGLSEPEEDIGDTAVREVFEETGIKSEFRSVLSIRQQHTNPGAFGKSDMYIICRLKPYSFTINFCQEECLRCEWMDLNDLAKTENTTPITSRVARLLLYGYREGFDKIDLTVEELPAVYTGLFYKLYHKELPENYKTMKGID
Chain of UniProt Q0ZGT2 (Q0ZGT2 whole entry, looked up): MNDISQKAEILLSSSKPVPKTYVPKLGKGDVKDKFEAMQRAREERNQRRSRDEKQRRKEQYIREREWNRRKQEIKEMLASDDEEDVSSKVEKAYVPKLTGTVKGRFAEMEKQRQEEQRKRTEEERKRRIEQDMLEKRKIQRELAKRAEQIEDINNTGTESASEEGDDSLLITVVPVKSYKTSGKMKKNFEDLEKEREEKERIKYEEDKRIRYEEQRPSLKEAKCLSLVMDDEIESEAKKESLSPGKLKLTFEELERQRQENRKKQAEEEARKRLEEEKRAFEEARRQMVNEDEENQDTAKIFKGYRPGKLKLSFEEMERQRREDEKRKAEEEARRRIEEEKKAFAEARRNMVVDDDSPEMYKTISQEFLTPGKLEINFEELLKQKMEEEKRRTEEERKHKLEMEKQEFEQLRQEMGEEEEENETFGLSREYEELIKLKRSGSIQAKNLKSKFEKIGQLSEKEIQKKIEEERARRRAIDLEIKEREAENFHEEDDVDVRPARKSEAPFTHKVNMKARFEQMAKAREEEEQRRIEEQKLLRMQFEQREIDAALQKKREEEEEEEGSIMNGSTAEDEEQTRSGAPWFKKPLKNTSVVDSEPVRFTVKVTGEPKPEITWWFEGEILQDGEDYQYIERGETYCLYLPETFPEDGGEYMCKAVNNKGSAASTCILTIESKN

As for NR2F2 (UniProt P24468), the log2 fold change was -0.007 with erlotinib; 0 in [1]; -0.192 in [2]; 0.076 in experiment [3]; 0.048 with IRAK-1-4 Inhibitor I; 0.007 with ibrutinib. Moreover, the log2 fold change is -0.09 in experiment [4]; -0.006 in the experiment with ralimetinib; -0.069 in experiment [5]; -0.067 in experiment [6]; 0.097 in [7]; 0.032 in [8]. The log2 fold change was -0.031 in experiment [9], 0.065 in experiment [10] and -0.042 in experiment [11].
For NEXN (UniProt Q0ZGT2), the log2 fold change with erlotinib was 0.091; in [12], -0.011; in [1] it was -0.019; in experiment [13], -0.067; in [2], -0.154; in [3], -0.144. In addition, the log2 fold change is -0.049 in [14]; -0.255 in experiment [15]; 0.28 in experiment [16]; -0.133 with IRAK-1-4 Inhibitor I; 0.173 in the experiment with ibrutinib; -0.008 in experiment [4]. In addition, the log2 fold change is 0.257 in the experiment with ralimetinib; 0.057 in experiment [5]; 0.066 in experiment [6]; -0.012 in experiment [7]; -0.065 in [8]; 0.101 in [10]. Further, the log2 fold change in [11] was -0.017.
Consider PARD3B (UniProt Q8TEW8), for which the log2 fold change with erlotinib is 0.025; in [1], -0.084; in [6], 0.091; in [8], 0.071.
Take PAGE4 (UniProt O60829): the log2 fold change with erlotinib was -0.423; in experiment [1], 0.098; in experiment [2] it was 0.034; in [3], 0.015; in experiment [15], -0.068; in experiment [16], -0.095. The log2 fold change with IRAK-1-4 Inhibitor I was -0.034; in the experiment with ibrutinib, 0.056; in experiment [4] it was -0.029; with ralimetinib, 0.028; in experiment [5], -0.077; in [6], 0.072. Further, the log2 fold change is -0.014 in experiment [8], 0.04 in experiment [9], 0.078 in experiment [10] and 0.004 in experiment [11].
Turning to MUC5AC (UniProt P98088), the log2 fold change in [3] is 0.015; with IRAK-1-4 Inhibitor I it was -0.074; with ralimetinib, -0.067; in experiment [5] it was 0.06; in experiment [7] it was 1.44; in [10] it was 0.041.
With PAPOLG (UniProt Q9BWT3), the log2 fold change with erlotinib was 0; in [12], -0.068; in experiment [1], -0.092; in experiment [13], 0.035; in experiment [3], 0.055; in experiment [14] it was 0.041. The log2 fold change in [15] was -0.086; in experiment [16], 0.104; with IRAK-1-4 Inhibitor I, 0.136; with ralimetinib, 0.01; in experiment [5], -0.071; in experiment [6] it was -0.19. For the same target, the log2 fold change was -0.089 in [7], 0.012 in experiment [8], -0.028 in experiment [9] and -0.092 in experiment [10].
For NR2C2 isoform 2 (UniProt P49116), the log2 fold change in the experiment with erlotinib was 0.006; in experiment [12], 0.135; in experiment [1], -0.014; in experiment [13], 0.134; in experiment [2], -0.012; in experiment [3] it was 0.064. Besides, the log2 fold change in [14] was -0.035; in [15] it was 0.061; in experiment [16], -0.041; with IRAK-1-4 Inhibitor I, -0.019; with ibrutinib, 0.069; in experiment [4], -0.081. The log2 fold change with ralimetinib is 0.014; in experiment [5], 0; in experiment [6], -0.03; in experiment [8] it was -0.064; in experiment [9], 0.044; in [10], -0.019. The log2 fold change in [11] was -0.086.
On to OSBPL1A (UniProt Q9BXW6), for which the log2 fold change with erlotinib is 0.235; in experiment [1], 0.205; in experiment [2] it was 0.038; in the experiment with ibrutinib it was 0.019; in [4] it was -0.002; in [6] it was 0.116. The log2 fold change in experiment [7] is 0.152; in experiment [8], -0.069; in experiment [9], 0.012; in [11], -0.028.
For the target NUB1 isoform 2 (UniProt Q9Y5A7), in experiment [9], the log2 fold change is 0.075.
Regarding NOCT (UniProt Q9UK39), the log2 fold change is -0.129 with erlotinib; 0.061 in experiment [1]; 0.1 in [3]; -0.134 in experiment [15]; 0.06 in [16]; 0.007 in the experiment with IRAK-1-4 Inhibitor I. Besides, the log2 fold change in [4] is 0.001; with ralimetinib, 0.068; in experiment [5] it was -0.06; in experiment [6] it was 0.014; in [7], 0.004; in experiment [8], 0.114. For the same target, the results for the log2 fold change in [9], in [10] and in experiment [11] were -0.012, -0.066 and 0.064, respectively.
As for MYLK (UniProt Q15746), the log2 fold change in experiment [12] was -0.067; in experiment [13], 0.027; in experiment [2], 0.025; in experiment [14], 0.345; in [15] it was 0.106; in experiment [16], -0.262. Moreover, the log2 fold change in the experiment with ibrutinib is 0.099; in experiment [4], 0.226; in [7] it was 0.061; in experiment [9], 0.228; in experiment [11], 0.004.
With NFAT5 isoform 4 (UniProt O94916), the results for the log2 fold change (in experiment [2]; in the experiment with ibrutinib; in experiment [9]) were 0.161, -0.016 and 0.088, respectively.
On to NUDT6 (UniProt P53370), for which the log2 fold change with erlotinib was -0.01; in experiment [12] it was 0.113; in [1] it was -0.02; in experiment [13] it was -0.518 (active); in [3], -0.008; in experiment [14], 0.111. In addition, the log2 fold change was -0.06 in experiment [15]; 0.06 in experiment [16]; 0.032 with IRAK-1-4 Inhibitor I; 0.065 in the experiment with ralimetinib; -0.033 in [5]; 0.054 in experiment [6]. The results for the log2 fold change in [8], in experiment [9] and in experiment [10] were 0.169, 0.011 and -0.042, respectively.

(Values after the supplement of paper PMC10849652.)
